Results filed as inconclusive are left out. A call without a number means that no potency is given here. Calls of active or inactive are those of the source. Calls come from the whole dose curve; as a rule, active = well fitted inhibition curve with a large enough effect; inconclusive = small, poorly fitted or top-dose-only effect; inactive = flat fitted curve, though single readings scatter.
Potency is the fitted concentration of half-maximal effect.

For the first test, the system named is JCK. Put plainly: qHTS profiling for inhibitors of Plasmodium falciparum proliferation (AID 504749). Note: nearly all actives have a fitted effect of over 60% in size. The settings on record: P. falciparum in erythrocytes, SYBR Green DNA, 72 h; series mostly up to 28.7 µM. In a few lines:
(§1)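 Parasite proliferation within erythrocytes, 72 h exposure. Endpoint: SYBR Green I fluorescence after overnight lysis at room temperature. Controls: 0.29 uM artemisinin, DMSO.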
For `Cc1cccc(C)c1NC(=O)CN1CCCCCC1`, the Potency result is “inactive”.
Take `CC(=O)NCCCCCC(=O)O`: the Potency entry is “inactive”.
As to `CCc1ccc(C(=O)C(C)CN2CCCCC2)cc1` (configuration not stated), the Potency entry was “inactive”.
On the same count and under the same terms, as for `COc1ccc2c(c1)c1c3n2CCN(C)C3=NCC1`, the entry is “inactive”; as for `CO[C@]12C[C@@H](COC(=O)c3cncc(Br)c3)CN(C)[C@@H]1Cc1cn(C)c3cccc2c13`, “inactive”.

A further test has as its system N140. The description is as above. The settings on record: P. falciparum in erythrocytes, SYBR Green DNA, 72 h; series mostly up to 28.7 µM. In a few lines:
as §1
`C[N+]1(C)CCC(=C(c2ccccc2)c2ccccc2)CC1`: the Potency entry was “inactive”.
For the compound `CCN(CC)CCOC(=O)C1(c2ccccc2)CCCC1`, the Potency entry was “inactive”.
Consider `CCC(CC)(CC(=O)Nc1cccc(/C=C/c2nc(C3CCC3)cs2)c1)C(=O)O`, for which the Potency entry was “inactive”.
In the case of `C#C[C@]1(OC(C)=O)CC[C@H]2[C@@H]3CCC4=C/C(=N/O)CC[C@@H]4[C@H]3CC[C@@]21CC`, the Potency entry was “inactive”.
Take `O=[N+]([O-])c1cccc(S(=O)(=O)NCCNS(=O)(=O)c2cccc([N+](=O)[O-])c2)c1`: the Potency entry is “inactive”.
Regarding `Cc1ncc(CO)c(C=O)c1O`, the Potency entry is “inactive”.
Turning to `CC(C)[N+](C)(C)CC(O)COc1cccc2ccccc12` (configuration not stated), the Potency result was “inactive”.
Take `CC(=O)O[C@H]1C[C@@H]2CC[C@@H]3[C@H](CC[C@@]4(C)[C@H]3C[C@H]([N+]3(C)CCCCC3)[C@@H]4OC(C)=O)[C@@]2(C)C[C@@H]1N1CCCCC1`: the Potency result is “inactive”.
Same read-out and setting: the entry for `CCNC(=O)NCc1cccc(Cl)c1` is “inactive”; for `CCOc1ccccc1OCCN[C@H](C)Cc1ccc(OC)c(S(N)(=O)=O)c1` it is “inactive”.
Consider `Oc1ccc(Cl)cc1Cc1cc(Cl)ccc1O`, for which the Potency is 11.2 µM (active).
On to `CCOC(=O)Nc1ccc2c(c1)N(C(=O)CCN1CCOCC1)c1ccccc1S2`, for which the Potency entry is “inactive”.
Still for that read-out and setting: the entry for `CC[N+](C)(CC)CCOC(=O)C(O)(c1ccccc1)C1CCCCC1` (configuration not stated) is “inactive”; for `CC(C)=CCOc1ccc(/C=C/C(=O)c2ccc(OCC=C(C)C)cc2OCC(=O)O)cc1` it is “inactive”; for `CCC(C(=O)OCCOCCN(CC)CC)c1ccccc1` (configuration not stated) it is “inactive”.
Same read-out and setting: as for `O=C(NC1CCN(CCc2c[nH]c3ccccc23)CC1)c1ccccc1`, the entry is “inactive”; as for `NC(=O)C1(N2CCCCC2)CCN(CCCC(=O)c2ccc(F)cc2)CC1`, “inactive”; as for `Cc1ccc2c(Br)cc(Br)c(O)c2n1`, 10 µM (active).
On to `Cc1cccc(C)c1NC(=O)CN1CCCCCC1`, for which the Potency entry is “inactive”.
As to `CC(=O)NCCCCCC(=O)O`, the Potency entry was “inactive”.
With `CCc1ccc(C(=O)C(C)CN2CCCCC2)cc1` (configuration not stated), the Potency entry was “inactive”.
With `COc1ccc2c(c1)c1c3n2CCN(C)C3=NCC1`, the Potency result is “inactive”.

The values are drawn from PubChem BioAssay (NCATS).
